This note sets out measurements from PubChem BioAssay.

SMILES strings stand for the structures. Measured potencies and affinities stand elsewhere. Calls of active or inactive are those of the source.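 The calls were made as follows, unless noted: active = earlier screen potentiator hit that boosts the TRPC4 ion channel at some dose, with a dose response; inactive = no potentiation, no dose response, or not a prior hit.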

Chain of Short transient receptor potential channel 4 (Mus musculus) (Q9QUQ5 whole entry, looked up): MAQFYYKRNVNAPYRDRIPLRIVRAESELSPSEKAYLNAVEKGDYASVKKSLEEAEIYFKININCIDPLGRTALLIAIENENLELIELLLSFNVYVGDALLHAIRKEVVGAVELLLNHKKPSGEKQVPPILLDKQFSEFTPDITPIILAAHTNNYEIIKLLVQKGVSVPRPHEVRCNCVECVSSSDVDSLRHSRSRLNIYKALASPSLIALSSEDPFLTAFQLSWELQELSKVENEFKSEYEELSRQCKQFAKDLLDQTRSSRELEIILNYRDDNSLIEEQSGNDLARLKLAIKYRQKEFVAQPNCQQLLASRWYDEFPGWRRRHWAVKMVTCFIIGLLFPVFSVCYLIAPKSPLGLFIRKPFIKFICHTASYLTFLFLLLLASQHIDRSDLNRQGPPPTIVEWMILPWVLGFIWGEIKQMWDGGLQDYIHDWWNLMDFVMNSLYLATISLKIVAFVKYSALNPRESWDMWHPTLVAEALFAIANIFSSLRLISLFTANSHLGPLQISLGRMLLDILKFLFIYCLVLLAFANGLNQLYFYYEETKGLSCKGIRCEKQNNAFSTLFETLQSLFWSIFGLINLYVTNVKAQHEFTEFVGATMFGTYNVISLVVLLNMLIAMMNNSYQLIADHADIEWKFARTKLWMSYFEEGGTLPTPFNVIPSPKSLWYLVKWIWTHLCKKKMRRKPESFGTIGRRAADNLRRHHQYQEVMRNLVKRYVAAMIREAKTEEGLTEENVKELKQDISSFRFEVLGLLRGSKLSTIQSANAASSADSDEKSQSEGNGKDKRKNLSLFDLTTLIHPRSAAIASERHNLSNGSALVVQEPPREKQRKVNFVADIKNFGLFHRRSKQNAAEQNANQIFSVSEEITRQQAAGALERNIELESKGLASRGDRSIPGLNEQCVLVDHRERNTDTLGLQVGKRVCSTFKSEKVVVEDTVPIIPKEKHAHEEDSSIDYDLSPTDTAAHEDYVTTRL

The first test addresses Short transient receptor potential channel 4 (Mus musculus) (UniProt Q9QUQ5). As to the kind of experiment: potentiation of DAMGO-evoked TRPC4 calcium signal – cell-based, HEK293 TRPC4/mu-opioid, Fluo-4 calcium, EC20 DAMGO, dose response (AID 434941).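 Also: calcium entry triggered by an EC20 dose of DAMGO at the co-expressed mu-opioid receptor.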 The note with it: HEK293 TRPC4/mu-opioid cells, Fluo-4 calcium fluorescence; series mostly up to 20 µM.
On to `CN(CCCNC(=O)CCCOc1cc(=O)n(C)c2ccccc12)Cc1ccccc1`, for which the result was inactive.

On to `CCOc1ccccc1C(=O)NCCc1cnc[nH]1`, for which the result was inactive.

As for `Cc1ccccc1-n1c(=O)c2c(n3cnnc13)-c1ccccc1CC21CCCCC1`, the result was inactive.

Turning to `CN(C)S(=O)(=O)N1CCC(CCCC2CCN(S(=O)(=O)N(C)C)CC2)CC1`, the outcome was inactive.

For the compound `O=C(Nc1ccnn1C1CCN(Cc2cc3ccccc3[nH]2)CC1)C1CCOC1` (stereo not drawn), the result was inactive.

For the compound `C=CCOc1ccc(CN(C)Cc2nc3cc(C(F)(F)F)ccc3c(=O)[nH]2)cc1`, the outcome was inactive.

Regarding `Cc1ccc(C(=O)C[n+]2cccc3cc(C)ccc32)cc1`, the outcome was inactive.

Regarding `CN(C)CCCN(C(=O)CCc1ccccc1)c1nc2ccc(F)cc2s1`, the outcome was inactive.

As for `CC(=O)n1cc([C@@H]2C=C(C(=O)NCc3ccccc3)O[C@H](OCc3ccc(CO)cc3)C2)c2ccccc21`, the result was inactive.

In the case of `O=C(O)CCCN1C(=O)/C(=C\c2ccc(-c3nc4ccccc4s3)o2)SC1=S`, the outcome was inactive.

In the case of `CCOCCCn1c(=S)[nH]c2cc(C(=O)NCCCN(CC)CC)ccc2c1=O`, the result was inactive.

In the case of `O=C(NCc1ccccc1)c1ccc(S(=O)(=O)Nc2cccc(C(F)(F)F)c2)cc1`, the result was inactive.

Consider `CCOC(=O)C1CCCN(C(=O)CCCn2nnnc2CN2CCOCC2)C1` (stereo not drawn), for which the outcome was inactive.

In the case of `COc1cc(OC)c2c(-c3ccccc3)cc(=O)oc2c1C(CCN1CCCCC1)c1ccc(N(C)C)cc1` (stereo not drawn), the result was inactive.

As to `CCCCCCCCCC[n+]1cccc2c3ccccc3ccc21`, the outcome was inactive.

For `CC(C)NS(=O)(=O)c1ccc(NC(=O)C(C)Oc2ccc(C(=O)c3ccccc3)cc2)cc1` (stereo not drawn), the result was inactive.

On to `Cc1ccc(C(=O)NNC(=O)C2CSC3(C)CCC(=O)N23)cc1` (stereo not drawn), for which the result was inactive.

On to `CCCc1nc2oc3c(NCCCN(C)C)ncnc3c2c2c1CCCC2`, for which the outcome was inactive.

Regarding `CCc1nc2ccccc2n1Cc1ccccc1F`, the result was inactive.

As to `O=C(Cc1ccccc1)Nc1cccc(NC(=O)c2cccs2)c1`, the outcome was inactive.

Consider `CCCCN(CC)CCCNC(=O)c1cc2cc3ccc(C)cc3nc2o1`, for which the result was inactive.

Take `O=C1C=CC(=O)N1CCNc1ncc(C(F)(F)F)cc1Cl`: the outcome was inactive.

Consider `Cc1cc(NC(=O)CSCC(=O)Nc2ccc(Cl)c(C(F)(F)F)c2)no1`, for which the outcome was inactive.

For the compound `Cc1ccc2c(c1)C1CN(C)CCC1N2C(=S)NC(=O)c1ccc(Br)cc1` (stereo not drawn), the outcome was inactive.

For `CCc1nc2ccccc2n1Cc1ccc(F)cc1`, the outcome was inactive.

As to `CCN(CC)CCSc1nnc2c3ccccc3n(Cc3ccccc3)c2n1`, the result was inactive.

Consider `CCN1C2=NCCCN2c2cc(C)c(C)cc21`, for which the outcome was inactive.

With `Cc1cc(C)c2c(=O)n(CC(=O)Nc3cccc(Cl)c3C)sc2n1`, the result was inactive.

With `COc1cc(C2(c3ccc(O)c(OC)c3)C(=O)Nc3c(C)cc(Br)cc32)ccc1O`, the outcome was inactive.

On to `COc1ccc(CC2(CO)CCN(C/C=C/c3ccccc3OC)CC2)cc1`, for which the outcome was inactive.

For `Cc1nn(-c2cc(C(F)(F)F)ccc2Cl)c2nc(C(Cl)(Cl)Cl)[nH]c(=O)c12`, the result was inactive.

`Cc1ccc(C(=O)O)cc1N=Cc1cc(Br)cc(Br)c1O`: the outcome was inactive.

For `CCOc1ccc(N=CNc2ccc(OCC)cc2)cc1`, the outcome was inactive.

With `CCN(CC)c1ncnc2sc3c(c12)CCC3`, the result was inactive.

On to `COc1ccc(NS(=O)(=O)c2ccc3ccccc3c2)c2ncccc12`, for which the outcome was inactive.

Take `CCN1CCN(CCC(=O)Nc2ccccc2OC)CC1`: the result was inactive.

Consider `COc1cc(NC(=O)CSc2ncnc3sc4c(c23)CCC(C)C4)c(C(=O)O)cc1OC` (stereo not drawn), for which the result was inactive.

`Cc1[nH]nc(-c2ccc(O)cc2O)c1-c1nc2ccccc2s1`: the result was inactive.

In the case of `CC1CCC2C(C1)c1sc(=O)[nH]c1SC2(C)C` (stereo not drawn), the outcome was inactive.

The next test shares this target. Kind of test: block of DAMGO-driven TRPC4 calcium entry – cell-based, HEK293 TRPC4/mu-opioid, Fluo-4 calcium, dose response (AID 434942;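 active = primary screen inhibitor hit that blocks the TRPC4 channel at some tested dose, yielding a dose curve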). To be noted: HEK293 TRPC4/mu-opioid cells, DAMGO-evoked Fluo-4 calcium ratio; series mostly up to 20 µM.
As for `CN(CCCNC(=O)CCCOc1cc(=O)n(C)c2ccccc12)Cc1ccccc1`, the result was inactive.

Consider `CCOc1ccccc1C(=O)NCCc1cnc[nH]1`, for which the outcome was inactive.

For the compound `Cc1ccccc1-n1c(=O)c2c(n3cnnc13)-c1ccccc1CC21CCCCC1`, the result was inactive.

For the compound `CN(C)S(=O)(=O)N1CCC(CCCC2CCN(S(=O)(=O)N(C)C)CC2)CC1`, the result was inactive.

In the case of `O=C(Nc1ccnn1C1CCN(Cc2cc3ccccc3[nH]2)CC1)C1CCOC1` (stereo not drawn), the result was inactive.

On to `C=CCOc1ccc(CN(C)Cc2nc3cc(C(F)(F)F)ccc3c(=O)[nH]2)cc1`, for which the outcome was inactive.

With `Cc1ccc(C(=O)C[n+]2cccc3cc(C)ccc32)cc1`, the result was inactive.

With `CN(C)CCCN(C(=O)CCc1ccccc1)c1nc2ccc(F)cc2s1`, the outcome was inactive.

On to `CC(=O)n1cc([C@@H]2C=C(C(=O)NCc3ccccc3)O[C@H](OCc3ccc(CO)cc3)C2)c2ccccc21`, for which the result was inactive.

`O=C(O)CCCN1C(=O)/C(=C\c2ccc(-c3nc4ccccc4s3)o2)SC1=S`: the outcome was inactive.

Regarding `CCOCCCn1c(=S)[nH]c2cc(C(=O)NCCCN(CC)CC)ccc2c1=O`, the result was inactive.

For the compound `O=C(NCc1ccccc1)c1ccc(S(=O)(=O)Nc2cccc(C(F)(F)F)c2)cc1`, the result was inactive.

Consider `CCOC(=O)C1CCCN(C(=O)CCCn2nnnc2CN2CCOCC2)C1` (stereo not drawn), for which the result was inactive.

Turning to `COc1cc(OC)c2c(-c3ccccc3)cc(=O)oc2c1C(CCN1CCCCC1)c1ccc(N(C)C)cc1` (stereo not drawn), the result was inactive.

`CCCCCCCCCC[n+]1cccc2c3ccccc3ccc21`: the result was inactive.

With `CC(C)NS(=O)(=O)c1ccc(NC(=O)C(C)Oc2ccc(C(=O)c3ccccc3)cc2)cc1` (stereo not drawn), the outcome was inactive.

For the compound `Cc1ccc(C(=O)NNC(=O)C2CSC3(C)CCC(=O)N23)cc1` (stereo not drawn), the outcome was inactive.

Take `CCCc1nc2oc3c(NCCCN(C)C)ncnc3c2c2c1CCCC2`: the result was inactive.

Regarding `CCc1nc2ccccc2n1Cc1ccccc1F`, the result was inactive.

As to `O=C(Cc1ccccc1)Nc1cccc(NC(=O)c2cccs2)c1`, the outcome was inactive.

For `CCCCN(CC)CCCNC(=O)c1cc2cc3ccc(C)cc3nc2o1`, the outcome was inactive.

With `O=C1C=CC(=O)N1CCNc1ncc(C(F)(F)F)cc1Cl`, the outcome was inactive.

Take `Cc1cc(NC(=O)CSCC(=O)Nc2ccc(Cl)c(C(F)(F)F)c2)no1`: the outcome was inactive.

Turning to `Cc1ccc2c(c1)C1CN(C)CCC1N2C(=S)NC(=O)c1ccc(Br)cc1` (stereo not drawn), the result was inactive.

Regarding `CCc1nc2ccccc2n1Cc1ccc(F)cc1`, the result was inactive.

Turning to `CCN(CC)CCSc1nnc2c3ccccc3n(Cc3ccccc3)c2n1`, the result was inactive.

With `CCN1C2=NCCCN2c2cc(C)c(C)cc21`, the outcome was inactive.

Consider `Cc1cc(C)c2c(=O)n(CC(=O)Nc3cccc(Cl)c3C)sc2n1`, for which the result was inactive.

With `COc1cc(C2(c3ccc(O)c(OC)c3)C(=O)Nc3c(C)cc(Br)cc32)ccc1O`, the outcome was inactive.

As for `COc1ccc(CC2(CO)CCN(C/C=C/c3ccccc3OC)CC2)cc1`, the result was inactive.

Turning to `Cc1nn(-c2cc(C(F)(F)F)ccc2Cl)c2nc(C(Cl)(Cl)Cl)[nH]c(=O)c12`, the outcome was inactive.

As to `Cc1ccc(C(=O)O)cc1N=Cc1cc(Br)cc(Br)c1O`, the outcome was inactive.

Turning to `CCOc1ccc(N=CNc2ccc(OCC)cc2)cc1`, the outcome was inactive.

For the compound `CCN(CC)c1ncnc2sc3c(c12)CCC3`, the result was inactive.

On to `COc1ccc(NS(=O)(=O)c2ccc3ccccc3c2)c2ncccc12`, for which the result was inactive.

`CCN1CCN(CCC(=O)Nc2ccccc2OC)CC1`: the outcome was inactive.

In the case of `COc1cc(NC(=O)CSc2ncnc3sc4c(c23)CCC(C)C4)c(C(=O)O)cc1OC` (stereo not drawn), the outcome was inactive.

For `Cc1[nH]nc(-c2ccc(O)cc2O)c1-c1nc2ccccc2s1`, the result was inactive.

`CC1CCC2C(C1)c1sc(=O)[nH]c1SC2(C)C` (stereo not drawn): the outcome was inactive.
